This is part of a sample that, as a whole, favours compounds with a hit. Of some 79,000 tested, about 15% had one in any assay. Calls of active or inactive are those of the source. No stated cut-off is given here; in the data, active means growth inhibition above about 70%; inactive means the rest.
Legend:
[1] = NCI Yeast Anticancer Drug Screen. Data for the rad52 strain (AID 147);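 further: 0% = growth of vehicle-treated control cultures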; conditions: S. cerevisiae rad52 mutant growth inhibition, active compounds read high
In short: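 Genetically altered yeast (DNA damage repair defect) treated with compound; inhibition calculated relative to vehicle.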

[2] = NCI Yeast Anticancer Drug Screen. Data for the wt1 strain (AID 149);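 further: 0% = growth of vehicle-treated wt1 cultures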; conditions: S. cerevisiae wt1 strain (SPY 50644) growth inhibition, active compounds read high
In short: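 wt1 yeast, compound-treated; % growth inhibition vs vehicle control.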

[3] = NCI Yeast Anticancer Drug Screen. Data for the rad50EPP+ strain (AID 151);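 further: 0% = growth of vehicle-treated control cultures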; conditions: S. cerevisiae rad50 mutant strain, active compounds read high
In short: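 Strain rad50EPP+; compound exposure; % growth inhibition vs vehicle.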

[4] = NCI Yeast Anticancer Drug Screen. Data for the mgt1 strain (AID 153); conditions: S. cerevisiae mgt1 mutant growth inhibition, active compounds read high
In short: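 Read-out: yeast growth inhibition vs vehicle control. Strain mgt1, drawn from a panel altered in DNA damage repair or cell cycle control.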

[5] = NCI Yeast Anticancer Drug Screen. Data for the rad50 strain (AID 155);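 further: 0% = growth of vehicle-only cultures of the same strain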; conditions: S. cerevisiae rad50 strain growth inhibition, active compounds read high
In short: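 Genetically altered yeast (DNA repair pathway); compound treatment; growth inhibition vs vehicle ctrl.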

[6] = NCI Yeast Anticancer Drug Screen. Data for the mec2-1 strain (AID 157); conditions: S. cerevisiae mec2-1 strain, active compounds read high
In short: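 Cells of the genetically defined mec2-1 yeast strain are incubated with test compound. Inhibition of growth is calculated against vehicle-treated controls.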

[7] = NCI Yeast Anticancer Drug Screen. Data for the rad14 strain (AID 159);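 further: 0% = growth of vehicle-treated control cultures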; conditions: S. cerevisiae rad14 strain growth inhibition, active compounds read high
In short: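 Test compounds were applied to a repair-deficient yeast strain. Its growth was then compared with that of cultures given vehicle alone, and inhibition was expressed relative to those controls.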

[8] = NCI Yeast Anticancer Drug Screen. Data for the sgs1 mgt1 strain (AID 161);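 further: 0% = growth of cultures given vehicle only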; conditions: S. cerevisiae sgs1 mgt1 strain, active compounds read high
In short: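 Mutant yeast exposed to compound; growth scored against vehicle-only wells.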

[9] = NCI Yeast Anticancer Drug Screen. Data for the CLN2oe strain (AID 163);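 further: 0% = growth of vehicle-only control cultures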; conditions: S. cerevisiae CLN2oe strain, active compounds read high
In short: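 Strain altered in cell-cycle control, incubated with compound; growth compared to solvent-treated controls.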

[10] = NCI Yeast Anticancer Drug Screen. Data for the cln2 rad14 strain (AID 165);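 further: 0% = growth equal to vehicle treated cultures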; conditions: S. cerevisiae cln2 rad14 strain, active compounds read high
In short: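 The screen exposed genetically defined yeast (cln2 rad14) to test compounds and scored growth inhibition relative to vehicle-treated controls.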

[11] = NCI Yeast Anticancer Drug Screen. Data for the bub3 strain (AID 167); conditions: S. cerevisiae bub3 mutant strain, active compounds read high
In short: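 Yeast carrying a defined mutation is treated with each compound, and growth is compared with that of vehicle-exposed cells to give inhibition.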

[12] = NCI Yeast Anticancer Drug Screen. Data for the mlh1 strain (AID 171);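 further: 0% = growth of vehicle-treated control cultures of the same strain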; conditions: S. cerevisiae mlh1 strain growth inhibition, active compounds read high
In short: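 Yeast screen: mutant strain plus compound, growth scored against vehicle control wells.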

[13] = NCI Yeast Anticancer Drug Screen. Data for the sgs1 strain (AID 173);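 further: 0% = growth of vehicle-only control cultures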; conditions: S. cerevisiae sgs1 mutant, active compounds read high
In short: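 Inhibition of yeast growth served as the measure. The mutant strain was treated with each compound, and growth was normalised to cultures receiving vehicle alone.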

[14] = NCI Yeast Anticancer Drug Screen. Data for the mlh1 rad18 strain (AID 175); conditions: S. cerevisiae mlh1 rad18 strain growth inhibition, active compounds read high
In short: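 Compound-treated yeast growth, normalised to vehicle controls. Strain bears defined DNA repair mutations.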

[15] = NCI Yeast Anticancer Drug Screen. Data for the rad18 strain (AID 177); conditions: S. cerevisiae rad18 mutant growth inhibition, active compounds read high
In short: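 Inhibition values reflect reduced yeast growth compared with vehicle-treated controls, using a strain engineered with a DNA damage repair defect.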

[16] = NCI Yeast Anticancer Drug Screen. Data for the wt2 strain (AID 169);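 further: 0% = growth of vehicle-treated yeast cultures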; conditions: S. cerevisiae wt2 strain growth inhibition, active compounds read high
In short: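 Steps: yeast strain treated with compound; growth recorded; inhibition calculated relative to cultures given vehicle alone.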

[17] = at 5.0 µM (retest, dose inferred, filed as 0.5)
[18] = at 50.0 µM (retest, dose inferred, filed as 5.0)

Measured: growth inhibition

CC(C)OC(=O)Nc1ccc2nc(-c3cscn3)[nH]c2c1
inactive: [1]; at 1.2 µM -3% | [1]; at 3.7 µM -5% | [1]; at 11.0 µM -3% | [1]; at 33.0 µM 1% | [2]; at 1.2 µM -1% | [2]; at 3.7 µM 3% | [2]; at 11.0 µM -1% | [2]; at 33.0 µM -2% | [2]; at 100.0 µM 50% | [3]; at 1.2 µM 9% | [3]; at 3.7 µM 16% | [3]; at 11.0 µM 23% | [3]; at 33.0 µM 31% | [3]; at 100.0 µM 44% | [4]; at 1.2 µM -5% | [4]; at 3.7 µM -7% | [4]; at 11.0 µM -15% | [4]; at 33.0 µM 4% | [5]; at 1.2 µM -1% | [5]; at 3.7 µM -1% | [5]; [17] -4% | [5]; at 11.0 µM -3% | [5]; at 33.0 µM 10% | [5]; [18] 51% | [5]; at 50.0 µM 17.8% | [6]; at 1.2 µM 2% | [6]; at 3.7 µM 5% | [6]; [17] -4% | [6]; at 11.0 µM 8% | [6]; at 33.0 µM 16% | [6]; [18] 23% | [6]; at 50.0 µM -3.75% | [7]; at 1.2 µM -4% | [7]; at 3.7 µM -6% | [7]; at 11.0 µM -4% | [7]; at 33.0 µM 16% | [8]; [17] 1% | [8]; [18] 39% | [9]; at 1.2 µM -8% | [9]; at 3.7 µM -20% | [9]; at 11.0 µM -18% | [9]; at 33.0 µM -13% | [9]; at 100.0 µM 56% | [10]; [17] 8% | [10]; [18] 19% | [10]; at 50.0 µM 12.8% | [11]; at 1.2 µM -3% | [11]; at 3.7 µM -2% | [11]; [17] -1% | [11]; at 11.0 µM 4% | [11]; at 33.0 µM 25% | [11]; at 50.0 µM 7.85% | [12]; at 1.2 µM 1% | [12]; at 3.7 µM 1% | [12]; at 11.0 µM 3% | [12]; at 33.0 µM 16% | [13]; at 1.2 µM 2% | [13]; at 3.7 µM 3% | [13]; at 11.0 µM 8% | [13]; at 33.0 µM 18% | [14]; [17] 11% | [15]; at 1.2 µM -2% | [15]; at 3.7 µM -4% | [15]; at 11.0 µM -3% | [15]; at 33.0 µM 4%
active: [1]; at 100.0 µM 87% | [4]; at 100.0 µM 98% | [5]; at 100.0 µM 90% | [6]; at 100.0 µM 81% | [7]; at 100.0 µM 99% | [8]; at 50.0 µM 76% | [11]; [18] 81% | [11]; at 100.0 µM 97% | [12]; at 100.0 µM 96% | [13]; at 100.0 µM 97% | [14]; [18] 87% | [14]; at 50.0 µM 93.1% | [15]; at 100.0 µM 97%

Cc1c2cc[n+](Cc3ccc(I)cc3)cc2c(C)c2c1[nH]c1ccccc12
inactive: [1]; at 1.2 µM 39% | [1]; at 3.7 µM 36% | [2]; at 1.2 µM 10% | [2]; at 3.7 µM 8% | [3]; at 1.2 µM 30% | [3]; at 3.7 µM 29% | [3]; at 11.0 µM 34% | [4]; at 1.2 µM 9% | [4]; at 3.7 µM -1% | [5]; at 1.2 µM 18% | [5]; at 3.7 µM 12% | [5]; [17] 5% | [6]; at 1.2 µM 19% | [6]; at 3.7 µM 8% | [6]; [17] 33% | [7]; at 1.2 µM 12% | [7]; at 3.7 µM 0% | [10]; [17] 17% | [11]; at 1.2 µM 18% | [11]; at 3.7 µM 18% | [11]; [17] 55% | [16]; at 1.2 µM -21% | [16]; at 3.7 µM -24% | [12]; at 1.2 µM 35% | [12]; at 3.7 µM 35% | [13]; at 1.2 µM 42% | [13]; at 3.7 µM 27% | [14]; [17] 35%
active: [1]; at 11.0 µM 96% | [1]; at 33.0 µM 98% | [1]; at 100.0 µM 95% | [2]; at 11.0 µM 89% | [2]; at 33.0 µM 98% | [2]; at 100.0 µM 97% | [3]; at 33.0 µM 90% | [3]; at 100.0 µM 96% | [4]; at 11.0 µM 90% | [4]; at 33.0 µM 97% | [4]; at 100.0 µM 96% | [5]; at 11.0 µM 96% | [5]; at 33.0 µM 95% | [5]; [18] 93% | [5]; at 50.0 µM 85.5% | [5]; at 100.0 µM 89% | [6]; at 11.0 µM 96% | [6]; at 33.0 µM 97% | [6]; [18] 95% | [6]; at 50.0 µM 87.2% | [6]; at 100.0 µM 95% | [7]; at 11.0 µM 94% | [7]; at 33.0 µM 97% | [7]; at 100.0 µM 96% | [8]; [17] 74% | [8]; [18] 94% | [8]; at 50.0 µM 85.8% | [10]; [18] 94% | [10]; at 50.0 µM 86% | [11]; at 11.0 µM 97% | [11]; at 33.0 µM 96% | [11]; [18] 94% | [11]; at 50.0 µM 83.3% | [11]; at 100.0 µM 89% | [16]; at 11.0 µM 87% | [16]; at 33.0 µM 97% | [16]; at 100.0 µM 96% | [12]; at 11.0 µM 95% | [12]; at 33.0 µM 97% | [12]; at 100.0 µM 96% | [13]; at 11.0 µM 96% | [13]; at 33.0 µM 97% | [13]; at 100.0 µM 96% | [14]; [18] 94% | [14]; at 50.0 µM 89.8%

Source: PubChem BioAssay (NCI)
